# Measles CPE – compounds protecting cells from measles virus cytopathic effect, primary screen, measles RdRp inhibitor project, single point, MLSMR library, absorbance; protection (pct of control), % at 4 µM; 140,000 tested, 1.5% active; AID 841, 2007; Measles virus-infected cells, CPE protection; in the data active = protection mostly above about 24%, no sharp cut-off; inactive = mostly below about 26%
# INS promoter inh – inhibitors of insulin promoter-driven GFP, primary screen, imaging, TRM-6 cells (human fetal islet line), eGFP reporter, cell count. 130,000 tested, 0.9% active. inhibition, % at 2 µM. reporter expression induced with tamoxifen;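 active = inhibition above the mean plus 3 SD, with well images judged a real hit on visual review, cut at about 60% in these data, passing the limit was not always enough; inconclusive = inhibition over the cutoff but images rejected on review; inactive = inhibition not above the cutoff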
# SDO1 yeast rescue – growth rescue of sdo1-depleted yeast, primary screen, S. cerevisiae, bone marrow failure model; AID 817, 2007; z-score at 10 µM; 140,000 tested, 0.21% active; S. cerevisiae sdo1-depleted JHY4D growth rescue, OD600 30 h; hits give high values; pdr5 snq2 efflux-pump mutant strain;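 active = z-score above 3 at both the 24 hr and the 30 hr optical density reads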;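 note: z-score against mean and SD of all compound wells on the same plate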
# ROMK primary – ROMK potassium channel modulators, primary screen, cell-based, thallium flux, MLSMR library; ATP-sensitive inward rectifier potassium channel 1 (Homo sapiens), P48048; Tet-inducible ROMK, thallium flux fluorescence; actives lie on both sides; B-score at 10 µM; 130,000 tested, 2% active;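 active = signal ratio slope over the read window, or its plate-corrected B-score, at least 3 SD from the plate mean, either direction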;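 note: B-score of the F/F0 ratio slope over 7 to 12 s after thallium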
# Target sequence (P48048 whole entry, looked up): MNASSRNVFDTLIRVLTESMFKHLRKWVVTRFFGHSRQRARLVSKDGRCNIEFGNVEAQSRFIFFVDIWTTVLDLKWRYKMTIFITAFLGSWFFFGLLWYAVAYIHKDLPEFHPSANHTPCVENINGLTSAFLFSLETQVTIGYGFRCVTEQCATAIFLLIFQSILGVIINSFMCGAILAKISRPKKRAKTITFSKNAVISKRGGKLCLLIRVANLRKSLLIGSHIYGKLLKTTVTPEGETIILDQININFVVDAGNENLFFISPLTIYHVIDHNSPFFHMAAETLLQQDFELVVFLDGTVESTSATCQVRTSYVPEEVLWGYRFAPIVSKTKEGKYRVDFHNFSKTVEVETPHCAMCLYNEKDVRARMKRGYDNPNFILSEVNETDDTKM
# ROMK hit retest – ROMK channel modulator hit retest, confirmation, cell-based, thallium flux, duplicate, resupplied hits; shares compounds with ROMK primary; fluorescence ratio; hits give low values; normalized thallium flux (F/F0 slope) at 10 µM; 3,000 tested, 54% active;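 active = Flux at 10 µM at least 3 SD below or above vehicle control mean in one or both replicates; inconclusive = no clear call, values can overlap the other calls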
# * = called active by the depositor; u = inconclusive; x = no result given. In the library only some 3% were active in any assay of this set; here they are far more common.
SMILES,Measles CPE,INS promoter inh,SDO1 yeast rescue,ROMK primary,ROMK hit retest
O=C(c1cccs1)c1no[n+]([O-])c1C(=O)c1cccs1,1,24,-0.02,x,0.028*
O=C(CSc1nnnn1C1CCCCC1)N1CCOCC1,x,0,x,-0.47,x
O=C(O)c1ccc(-c2nc(-c3ccc(Cl)c(Cl)c3)cs2)cc1,x,-107,x,3.1*,0.082
C/C(=N\NC(=O)c1cc2ccccc2cc1O)c1cc2ccccc2o1,x,x,x,x,0.13*
N#C/C(=C/c1ccc(F)cc1)C(N)=S,x,x,x,-3.1*,0.051*
O=C(/C=C/c1cccc([N+](=O)[O-])c1)Nc1cccc(NC(=O)c2cccs2)c1,6,5,-0.29,x,x
C/C(=N\Nc1ccc([N+](=O)[O-])cc1)c1ccc(O)cc1,x,x,x,-4.5*,0.053*
CC(=O)/C=C(\C)Nc1c(C)n(C)n(-c2ccccc2)c1=O,x,-21,x,1.8*,u
N#Cc1ccc(NC(=O)Nc2ccc(Cl)cc2)cc1,2,x,-1.9,x,x
Cc1cccc(C)c1OCCn1nc(C(=O)O)c2ccccc2c1=O,3,7,-1.1,x,x
CCOC(=O)C1=C(C)NC(C)=C(C(=O)OCC)C1c1sccc1C,17,x,-0.92,-5.3*,0.048*
CCOc1ccc2oc(-c3ccccc3)c(C(=O)N3CCN(C)CC3)c2c1,4,x,-1.3,x,u
CCOC(=O)C1(Cc2ccccc2)CCN(Cc2cccc(OC)c2O)CC1,x,x,x,-1.1,x
Cc1ccccc1NC(=O)COC(=O)c1ccc(S(C)(=O)=O)c([N+](=O)[O-])c1,x,-29,x,-3.5*,u
O=C(NCc1ccco1)C1CC(c2ccc(Cl)cc2)=NO1 (configuration not stated),x,x,x,4.6*,0.093
CCOC(=O)CSc1nnc(Cn2nnc(-c3ccccc3)n2)n1C,4,-19,-0.17,x,x
Cc1nc(SCC(=O)N2c3ccccc3Sc3ccccc32)n[nH]1,19,-27,-0.38,-0.46,x
COc1cc(C)c(Cl)cc1S(=O)(=O)NC1CC(C)(C)NC(C)(C)C1,x,x,x,-6.4*,0.052*
CCOC(=O)N(C)OC(=O)Nc1ccc(Cl)c(Cl)c1,8,-73,0.1,x,x
CCOP(=O)(OCC)C(NC(=O)c1cccs1)C(F)(F)F (configuration not stated),x,20,x,-0.2,x
COc1ccc(-n2c(SCC(=O)Nc3ccc4c(c3)OCO4)nc3ccccc3c2=O)cc1,14,x,-0.9,x,x
Cc1ccc(NS(=O)(=O)c2cc([N+](=O)[O-])ccc2NNC(=S)Nc2cc(C)ccc2C)c(C)c1,6,8,1.2,x,0.064*
Cc1ccc(-n2nc(C)c(=O)c(-c3ccccc3)c2NC(=O)c2cccs2)cc1,x,x,x,-0.079,x
Cc1ccc(C2(CCNS(=O)(=O)c3ccc(C)cc3)CCOC(C(C)C)C2)cc1 (configuration not stated),3,x,-0.6,x,0.061*
Cc1c(C(=O)Nc2ccc3c(c2)OCO3)sc2ncn(CC(=O)N3CC(C)CC(C)C3)c(=O)c12 (configuration not stated),26,x,0.15,-0.023,x
SMILES,Measles CPE,INS promoter inh,SDO1 yeast rescue,ROMK primary,ROMK hit retest
CC1=NOC(=O)/C1=C\c1ccc(-c2cc(Cl)ccc2Cl)o1,1,28,-0.98,-3.7*,u
CN(C)S(=O)(=O)c1ccc(C(=O)Nc2nc(-c3ccccc3)c(C(=O)c3ccccc3)s2)cc1,2,40,-0.3,1.2*,0.09
CCCOc1cc(C)c(S(=O)(=O)NC2CC(C)(C)NC(C)(C)C2)cc1C,19,-16,0.35,-4.4*,0.062*
O=C(COC(=O)c1ccc2c(c1)OCO2)Nc1nc(-c2ccccc2)cs1,x,x,x,0.0052,x
Cc1cc2nnc(SCC(=O)N3CCCCC3)n2c(N)n1,x,x,x,1.3*,0.083
CCN(C(=O)COc1cccc2cccnc12)C1CCS(=O)(=O)C1 (configuration not stated),x,45,x,0.07,x
Cc1ccc(C)c(N2CCN(Cc3nnnn3C3CCCCC3)CC2)c1,1,19,-1.2,x,x

# Screening results (PubChem)
